Results on 40 molecules are retold here after PubChem BioAssay (Tox21).

Results filed as inconclusive are left out. Where a call stands in place of a potency, no number is given. A number with no mark means an inactive call. Active and inactive are the calls of the source. The call rests on the fitted dose curve; in most records, active means well fitted activation curve with a large enough effect in the signal ratio in the repeat runs (not every such curve was filed as active); inconclusive means weak or mixed curves, or effect the other way; inactive means flat fitted curve, though single readings scatter; the % refers to the signal ratio.

The test in a line: qHTS assay to identify small molecule agonists of the endoplasmic reticulum stress response signaling pathway (AID 1159516). The conditions noted are these: ESRE-bla HeLa, ER stress beta-lactamase reporter, 5 h; series mostly up to 61 µM. The text has this:
National Center for Advancing Translational Sciences [NCATS]
NIH Chemical Genomics Center [NCGC]
U.S. Environmental Protection Agency [EPA]
National Institutes of Environmental Health Sciences [NIEHS]
National Toxicology Program [NTP]
U.S. Food and Drug Administration [FDA]
Endoplasmic Reticulum (ER) plays an important role in cellular signaling, protein folding/maturation, stress response, lipid biosynthesis, calcium storage and release etc. Under stress conditions, proteins in ER misfold or unfold, and leading to the expression of ER stress responsive genes. ER stress has been associated with a variety of pathophysiological conditions such as cancer, inflammation, neurodegenerative diseases, diabetes, ischemic heart disease etc. To identify the compounds that induce ER stress response, an ER stress reporter cell line, CellSensor ESRE-bla HeLa (Life Technologies, Carlsbad, CA) containing a beta-lactamase reporter gene under control of the Endoplasmic reticulum Stress Response Element (ESRE) was used to screen Tox21 10K compound library.
Tox21 Assay Protocol Summary:
ESRE-bla HeLa cells were dispensed at 1,500 cells/6 uL of assay medium per well into black wall/clear-bottom 1536-well plates using a Multidrop Combi (ThermoFisher Scientific, Waltham, MA) dispenser. After the assay plates were incubated at 37 C and 5% CO2 for an overnight, 23 nL of compounds dissolved in DMSO, positive controls or DMSO only was transferred to the assay plate by a Pintool station (Kalypsys, San Diego, CA). The assay plates were incubated at 37 C and 5% CO2 for 5 hr. One uL of LiveBLAzer B/G FRET substrate (Life Technologies) was added using a Flying Reagent Dispenser (Aurora Discovery, San Diego, CA) and the plates were incubated at room temperature for 2 hr. Fluorescence intensity (405 nm excitation, 460 nm and 530 nm emissions) was measured using an Envision plate reader (PerkinElmer, Shelton, CT).
`CC(C)c1ccc2c(C(C)C)cc(C(C)C)c(S(=O)(=O)O)c2c1`: the Potency entry is “inactive”.
Same read-out and setting: then `CCCCOC(=O)/C=C\C(=O)OCCCC`, with “inactive”.
On the same count and under the same terms, then `CC(=O)Nc1ccc(/C=N/NC(N)=S)cc1`, with “inactive”.
For the molecule `Cc1ccccn1`, the Potency entry is “inactive”.
For the molecule `CN1CCC(OC(c2ccccc2)c2ccccc2)CC1`, the Potency result is “inactive”.
Consider `C[Si](C)O[Si](C)(C)O[Si](C)(C)O[Si](C)C`, for which the Potency result is “inactive”.
Consider `Cc1ncsc1CCO`, for which the Potency result is “inactive”.
Consider `Oc1ccc(O)c2c(O)cccc12`, for which the Potency result was “inactive”.
Same read-out and setting: under `COc1ccccc1OC(=O)Oc1ccccc1OC` stands “inactive”; under `O=C(O)COC(=O)Cc1ccccc1Nc1c(Cl)cccc1Cl`, “inactive”; under `O=C(O)C1CCC(C(=O)O)CC1` (stereo not given), “inactive”.
Same read-out and setting: under `CCCCCCCCCC(=O)OCC` stands “inactive”.
Still for that read-out and setting: then `NCCCN(CCO)CCO`, with “inactive”; and `CCCCOC(O)CC` (stereo not given), with “inactive”.
`O=C(Cl)c1c(Cl)cccc1Cl`: the Potency entry is “inactive”.
On the same count and under the same terms, under `CN1CCN(C2=Nc3cc(Cl)ccc3Nc3ccccc32)CC1` stands “inactive”; under `CCCC[C@H]1CN(CC2CCOCC2)C(=O)OC12CCN(C1(C)CCN(C(=O)c3c(C)ncnc3C)CC1)CC2`, “inactive”.
As for `CCN(CC)CCOc1ccc2c(c1)C(=O)c1cc(OCCN(CC)CC)ccc1-2`, the Potency entry is “inactive”.
For `CCOC(=S)SSC(=S)OCC`, the Potency entry was “inactive”.
For `CC[C@H](C)[C@H](N)C(=O)O`, the Potency entry is “inactive”.
Still for that read-out and setting: then `N[C@H]1C(O)O[C@H](CO)[C@H](O)[C@@H]1O` (stereo not given in full), with “inactive”; and `CN(C)C/C=C(/c1ccc(Br)cc1)c1cccnc1`, with “inactive”; and `N#CCc1cccc(C(F)(F)F)c1`, with “inactive”.
As to `CC(C)CC=O`, the Potency entry is “inactive”.
The same measure, in the same setting: under `CC1(C)CCC(C)(C)c2cc(NC(=O)c3ccc(C(=O)O)cc3)ccc21` stands “inactive”; under `CCCCOC(=O)c1ccccc1C(=O)OCC(CC)CCCC` (stereo not given), “inactive”.
Same read-out and setting: under `CC[C@H](C)[C@@H](C(=O)O)n1sc2ccccc2c1=O` stands “inactive”.
The same measure, in the same setting: under `CC(C)CCCC(C)CCO` (stereo not given) stands “inactive”.
For `NC[C@H]1O[C@H](O[C@H]2[C@H](O)[C@@H](O[C@H]3O[C@H](CO)[C@@H](O)[C@H](N)[C@H]3O)[C@H](N)C[C@@H]2N)[C@H](O)[C@@H](O)[C@@H]1O`, the activation is -2.16% [at 6.95 µM].
Take `CC(=O)CC(=O)c1ccccc1`: the Potency result is “inactive”.
The same measure, in the same setting: under `CCCCCCCCN(C)C` stands “inactive”; under `O=[N+]([O-])c1cccc(Cl)c1Cl`, “inactive”.
Still for that read-out and setting: under `O=C(O)c1cccc(N(Cc2cccnc2)c2ccc(OC(F)F)c(OC(F)F)c2)c1` stands “inactive”; under `CCOc1ccc2[nH]cc(C(=O)NCc3ccccc3)c(=O)c2n1`, “inactive”; under `O=C(CCN1CCN2CCCC2C1)N1c2ccccc2Sc2ccc(Cl)cc21` (stereo not given), “inactive”.
Consider `CC(C)(C)C(=O)OCOP(=O)(COCCn1cnc2c(N)ncnc21)OCOC(=O)C(C)(C)C`, for which the Potency entry is “inactive”.
Still for that read-out and setting: under `Cc1cc(O)ccc1N` stands “inactive”; under `CC(C)=CCCC(C)CC=O` (stereo not given), “inactive”; under `Cc1ccc(C)o1`, “inactive”.
For the molecule `CCCCCCCCC(CO)CCCCCC` (stereo not given), the Potency result is “inactive”.
